Shown are actives, neighbours in structure and some others; about 2.8% of the full set was active somewhere.
PP1 counter: PP1-alpha phosphatase inhibitors, primary screen, counter-screen for PP5 inhibitor project, biochemical, fluorescence, OMFP substrate, single point. hit rate 0.9% among 320,000. purified PP1alpha. Serine/threonine-protein phosphatase PP1-alpha catalytic subunit (Homo sapiens), P62136. inhibition, % at 6.7 µM;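 active = inhibition above the mean inhibition of all tested compounds plus 3 SD, computed separately for each screening campaign, cut at about 15% in these data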
PG9 binder: binders of HIV-1 gp120 antibody PG9, primary screen, biochemical, TR-FRET; TR-FRET gp120-PG9 antibody binding; inhibition, % at 6.7 µM; hit rate 0.43% among 360,000; AID 624416, 2012; in the data active = inhibition above about 8.5%
GASC-1 inh: inhibitors of GASC-1 histone demethylase, primary screen, biochemical, fluorescence, DELFIA europium | Lysine-specific demethylase 4C (Homo sapiens), Q9H3R0 | GST-JMJD2C(1-420) H3K9me3 demethylation | inhibition, % at 2.35 µM | hit rate 0.069% among 330,000;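 active = more than half of a compound's replicate wells show inhibition beyond 50%, single wells judged on their own value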;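 also: signal counts dimethyl H3K9 product captured on neutravidin plate; 0% = median of DMSO wells and 100% = 0.3 times that DMSO median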
proKLK7 act: proKLK7 zymogen activators, primary screen, biochemical, fluorescence intensity; AID 652039, 2013; activation, % at 7 µM; purified proKLK7, EDANS-DABCYL substrate fluorescence; 100% is mature enzyme control, 0% vehicle; Kallikrein-7 (Homo sapiens), P49862; hit rate 0.9% among 370,000;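 active = activation above the mean of all tested compounds plus 3 SD, computed per campaign excluding outliers beyond control limits, cut at about 13% in these data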
NR1D1 modulator: modulators of Rev-erb alpha DNA binding, primary screen, biochemical, FITC-DNA, fluorescence polarization, uHTS; Nuclear receptor subfamily 1 group D member 1 (Homo sapiens), P20393; Rev-erbα–FITC-DNA binding, 90 min; activity, % at 10 µM; hit rate 0.79% among 370,000; AID 1259318, 2017;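 active = activity above about 14%, limit read from the data; passing the limit was not always enough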;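 also: 0% = DMSO wells with 35 nM protein and 100% = DMSO wells with 750 nM protein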
Target sequence (P20393 whole entry, looked up): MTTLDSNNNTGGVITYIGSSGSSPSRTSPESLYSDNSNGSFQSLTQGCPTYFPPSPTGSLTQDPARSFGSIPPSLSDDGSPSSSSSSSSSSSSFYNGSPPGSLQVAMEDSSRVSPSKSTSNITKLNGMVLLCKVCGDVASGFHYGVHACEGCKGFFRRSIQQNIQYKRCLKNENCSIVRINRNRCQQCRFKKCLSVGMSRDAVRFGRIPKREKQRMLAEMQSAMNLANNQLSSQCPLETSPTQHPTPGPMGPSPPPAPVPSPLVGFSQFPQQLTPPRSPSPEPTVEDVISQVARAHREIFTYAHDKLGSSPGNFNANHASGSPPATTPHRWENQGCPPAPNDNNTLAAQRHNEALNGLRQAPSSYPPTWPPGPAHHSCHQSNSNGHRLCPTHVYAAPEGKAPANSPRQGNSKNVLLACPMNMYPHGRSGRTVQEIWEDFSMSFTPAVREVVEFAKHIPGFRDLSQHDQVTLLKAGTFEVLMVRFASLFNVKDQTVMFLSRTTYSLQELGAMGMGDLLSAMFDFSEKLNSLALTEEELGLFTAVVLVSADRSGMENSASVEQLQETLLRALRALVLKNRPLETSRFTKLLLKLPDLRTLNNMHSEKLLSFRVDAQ
PP5 primary: PP5 phosphatase inhibitors, primary screen, biochemical, fluorescence | purified PP5c, OMFP substrate fluorescence | inhibition, % at 6.7 µM | hit rate 0.18% among 320,000 | AID 1987, 2009;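 active = inhibition above the campaign's mean inhibition across all tested compounds plus 3 SD, cut at about 9.5% in these data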;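 also: 0% = DMSO only and 100% = 100 µM cantharidin control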
KLK7 act conf: proKLK7 zymogen activators, confirmation, biochemical, fluorescence intensity, triplicate; AID 686949, 2013; activation, % at 7 µM; purified proKLK7, EDANS-DABCYL substrate fluorescence; scaled: vehicle 0, mature enzyme 100; shares compounds with proKLK7 act; hit rate 68% among 3,200;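 active = activation, as change over the incubation, above the mean of all tested compounds plus 3 SD, cut at about 13% in these data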
EDANS interfere: EDANS-DABCYL substrate optical interference, artefact control for kallikrein-7 zymogen activator project, biochemical, fluorescence intensity, high throughput. shares compounds with proKLK7 act. no enzyme, 4 h; solvent 0%, active enzyme control 100%. activation, % at 7 µM. hit rate 80% among 3,200. AID 686952, 2013;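 active = activation above the all-compound mean plus 3 SD, ignoring values outside control-based bounds, cut at about 4.8% in these data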;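 also: value is the 4 h activation minus the activation read at time zero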
K7 EDANS ctr: optically interferes with EDANS-DABCYL fluorescence, kallikrein-7 activator counter-screen; shares compounds with proKLK7 act; EDANS-DABCYL peptide fluorescence interference, no enzyme; EC50, µM; hit rate 20% among 250; AID 720493;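 active = compounds that raise the fluorescence signal in this interference counterscreen, with EC50 at or below 10 µM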;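 also: intact quenched peptide substrate alone read at 355 nm excitation and 520 nm emission; signal is fluorescence gain from T0 to T4 after four hours at room temperature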
Starred values were filed as active, the others as inactive; i = inactive; nt = not tested or not shown.

SMILES | PP1 counter | PG9 binder | GASC-1 inh | proKLK7 act | NR1D1 modulator | PP5 primary | KLK7 act conf | EDANS interfere | others
COc1ccc(-c2[nH]c(-c3ccccc3)nc2SCC(=O)Nc2nccs2)cc1 | 3 | 0 | nt | 0 | -1 | 5 | nt | nt
COc1ccc(-c2cc(C(F)(F)F)nc(SCC(=O)N(C)Cc3cn(C)nc3C)n2)cc1OC | -1 | 2 | 1 | 32* | 0 | 0 | 3 | 1
Cc1c(NS(=O)(=O)c2ccc3c(c2)OCCO3)cccc1-c1nc2cccnc2s1 | 0 | 0 | 4 | 0 | 2 | 3 | nt | nt
O=C(c1cc2c(ccc3ccccc32)oc1=O)N1CCCC1 | -6 | 1 | 1 | 24* | 1 | 5 | 49* | 53*
CC1CCCN(C(=O)c2cc3c(=O)n4ccccc4nc3s2)C1 (centres undefined) | -2 | 0 | 1 | 26* | 1 | -2 | 30* | 34*
CCOc1ccc(-c2cc(C(=O)NCCCN3CCCC3)c3ccccc3n2)cc1 | -2 | 1 | -47 | 24* | 0 | 1 | -1 | -5
C[C@@H]1CCCCO[C@H](CN(C)C(=O)C2CCCCC2)[C@@H](C)CN([C@H](C)CO)C(=O)c2cc(NS(=O)(=O)c3cccs3)ccc2O1 | nt | -2 | nt | 0 | 1 | nt | nt | nt
N=c1c(C(=O)NCc2ccco2)cc2c(=O)n3ccccc3nc2n1CCc1ccccc1 | 6 | 4 | -7 | 16* | -31 | 2 | 11 | 2
O=C(COC(=O)c1ccccc1NCCO)Nc1cccc(S(=O)(=O)NC2=NCCCCC2)c1 | -4 | 2 | i | 17* | -9 | 0 | 0 | -4
C[C@@H](O)[C@H](N)C(=O)O | nt | nt | nt | nt | -1 | nt | nt | nt
COc1cccc(CNC(=S)OC2CCC23CCC(c2ccccc2)CC3)c1 (centres undefined) | nt | nt | nt | -1 | 0 | nt | nt | nt
COc1ccc(NC(=O)N(C)[C@H]2C[C@H]3c4[nH]c5ccccc5c4CCN3C(=O)[C@H]2[C@H](C)O)cc1 | nt | -3 | nt | 88* | 6 | nt | 8 | 9.5*
O=C(O)CCC(=O)c1ccc2ccc3cccc4ccc1c2c34 | 0 | -5 | -8 | 26* | -5 | 2 | 62* | 65*
CCOC(=S)SCC(=O)N1CCc2cc(OC)c(OC)cc2C1C1C(=O)CC(C)(C)CC1=O (centres undefined) | -3 | 0 | -1 | 26* | 4 | 2 | 3 | 3
Cc1ccnc(SCc2cc(=O)c(OC(=O)c3ccc(C)c([N+](=O)[O-])c3)co2)n1 | nt | nt | nt | nt | 6 | nt | nt | nt
COCCCNC(=O)C1CCN(C(=O)c2oc3cc4sc(N(C)C)nc4cc3c2C)CC1 | -4 | 2 | -22 | 21* | 1 | 0 | -5 | -4
O=C(Cn1c(=O)c2cccn2c2ccccc21)NCc1cccc(F)c1 | -7 | 1 | -9 | 0 | 8 | 0 | nt | nt
O=C(CSc1nnc(-c2cccnc2)n1Cc1ccco1)Nc1ccc(Cl)c(Cl)c1 | nt | nt | nt | 0 | -5 | nt | nt | nt
Cc1c(-c2ccccc2)nnn1-c1ccc(F)c(Cl)c1 | nt | 0 | nt | 0 | 1 | nt | nt | nt
CC(C)OC(=O)c1c(N)n(CCCN2CCOCC2)c2nc3ccccc3nc12 | -6 | 2 | 95 | 28* | -5 | 2 | 9 | 7.4*
CCCCn1c(=O)nc2n(-c3ccccc3)c3ccccc3cc-2c1=O | 3 | -1 | -3 | 15* | 5 | 0 | 16* | 24*
NC(=O)c1ccc(C(F)(F)F)n(Cc2ccc(F)c(F)c2)c1=O | 3 | -2 | -7 | 1 | 0 | 4 | nt | nt
COC(=O)C(C[N+](=O)[O-])C1=C(O)CC(C)(C)CC1=O (centres undefined) | nt | nt | nt | 1 | 4 | nt | nt | nt
Cc1ccc(S(=O)(=O)NN2C(=O)c3ccccc3NC2c2ccccc2)cc1 (centres undefined) | -5 | -4 | 34 | 17* | 3 | -1 | 4 | 4.9*
CC(=O)CC[C@H]1CC[C@]2(CCCN(C(=O)c3ccccc3)C2)O1 | nt | nt | nt | -1 | 6 | nt | nt | nt
SMILES | PP1 counter | PG9 binder | GASC-1 inh | proKLK7 act | NR1D1 modulator | PP5 primary | KLK7 act conf | EDANS interfere | others
COc1ccc2cc(C3CC=C(CO)CN3S(=O)(=O)c3ccccc3[N+](=O)[O-])n(C(=O)OC(C)(C)C)c2c1 (centres undefined) | nt | -1 | nt | 1 | -6 | nt | nt | nt
Nc1nc2ncccn2c1-c1ccc(C(F)(F)F)cc1 | nt | 0 | nt | 26* | -5 | nt | 60* | 63*
Cc1ccc(-n2nc3ccc(N)cc3n2)c(C)c1 | 1 | 3 | -1 | 40* | -4 | 0 | 77* | 76*
Cc1cccn2c(=O)c3cc(C(=O)NCC(C)C)sc3nc12 | -3 | 1 | -8 | 0 | -10 | -3 | nt | nt
Cc1ccc(-c2cc(-c3nnc(SCC(=O)Nc4ccc(OCc5ccccc5)cc4)n3N)[nH]n2)cc1 | nt | nt | nt | 0 | -16 | nt | nt | nt
COC(=O)CSc1ccc2c(N)c(C(=O)OC)sc2c1 | 2 | -2 | 0 | 45* | 2 | 4 | 27* | 29*
Cc1cccc(NC(=O)CSc2nc3ccc(NC(=O)CSc4nnnn4-c4ccccc4)cc3s2)c1C | 0 | 0 | 3 | 0 | -1 | 1 | nt | nt
Nc1nc2ncccc2cc1C(=O)NCCc1cccs1 | nt | 1 | nt | 24* | 4 | nt | 22* | 28*
Cn1c(=O)c2c(ncn2Cc2ccccc2)n(C)c1=O | -7 | -1 | 0 | 0 | -4 | 3 | nt | nt
CCc1ccc(NC(=O)CSc2nc3cc(C(=O)OC)ccc3c(=O)n2Cc2ccco2)cc1 | -2 | 0 | 1 | 0 | 6 | 2 | nt | nt
Cc1cccn2c(=O)c(C=O)c(Cl)nc12 | 2 | -1 | -6 | 92* | -1 | 3 | 16* | 19*
